The source of these data is PubChem BioAssay (EPA / NIEHS).

A short description of test [1]: Tanguay_ZF_120hpf_EYE_legacy: (Legacy) Oregon State University Tanguay Lab 120 Hour Post-fertilization zebrafish Assay for Eye Malformation (AID 2283636).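 Also: binary presence or absence of eye malformation scored by brightfield in 120 hpf larvae.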 Summed up: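 Binary brightfield scoring of eye defects at 120 hpf after static exposure from 6 hpf of single pronase-dechorionated wild-type embryos (28C, 0.64% DMSO). Non-mortality endpoints omitted where embryos died; fit vs DMSO.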

Test [2] is described as follows: Tanguay_ZF_120hpf_SNOU_legacy: (Legacy) Oregon State University Tanguay Lab 120 Hour Post-fertilization zebrafish Assay for Snout Malformation (AID 2283637). The essentials:
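Binary snout-malformation call at 120 hpf in wild-type 5D embryos, chorion removed by pronase, under static exposure from 6 hpf at 28C (0.64% DMSO). Embryos dying by 24 or 120 hpf excluded.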

Test [3] is described as follows: Tanguay_ZF_120hpf_JAW_legacy: (Legacy) Oregon State University Tanguay Lab 120 Hour Post-fertilization zebrafish Assay for Jaw Malformation (AID 2283638). The essentials:
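Wild-type 5D embryos, chorion removed at 4 hpf, dosed singly from 6 hpf; 28C static, sealed, foil-covered, to 120 hpf. Endpoint: jaw defect yes/no (brightfield); mortality excludes scoring.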

Test [4] in a line: Tanguay_ZF_120hpf_BRAI_legacy: (Legacy) Oregon State University Tanguay Lab 120 Hour Post-fertilization zebrafish Assay for Brain Malformation (AID 2283641). The essentials: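 Static exposure of staged wild-type embryos until 120 hpf, kept at 28C with light excluded and final DMSO of 0.64% (vol/vol). Presence or absence of brain malformation was noted under brightfield; mortality precluded scoring.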

Test [5] is described as follows: Tanguay_ZF_120hpf_SOMI_legacy: (Legacy) Oregon State University Tanguay Lab 120 Hour Post-fertilization zebrafish Assay for Somite Malformation (AID 2283647). Summed up:
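Somitogenesis defects are recorded as binary calls in whole larvae at 120 hpf after continuous static chemical exposure starting at 6 hpf in dechorionated 5D embryos. DMSO serves as negative control and baseline.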

Test [6] in a line: Tanguay_ZF_120hpf_PFIN_legacy: (Legacy) Oregon State University Tanguay Lab 120 Hour Post-fertilization zebrafish Assay for Pectoral Fin Malformation (AID 2283648).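 Also: each larva judged yes or no for fin defect by brightfield with dead larvae skipped.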 Summed up:
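Pectoral fin malformation was recorded as a binary endpoint at 120 hpf in wild-type Tropical 5D larvae, which had been dechorionated and exposed statically from 6 hpf at 28C in 0.64% DMSO. Dead embryos were excluded.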

The nature of test [7]: Tanguay_ZF_120hpf_CFIN_legacy: (Legacy) Oregon State University Tanguay Lab 120 Hour Post-fertilization zebrafish Assay for Caudal Fin Malformation (AID 2283649). Summed up:
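Single dechorionated 5D wild-type embryos are dosed at 6 hpf (final DMSO 0.64%) and held statically at 28C. Caudal fin malformation is recorded as present or absent at 120 hpf under brightfield, excluding dead embryos.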

Test [8] in a line: Tanguay_ZF_120hpf_PIG_legacy: (Legacy) Oregon State University Tanguay Lab 120 Hour Post-fertilization zebrafish Assay for Pigmentation Malformation (AID 2283650). Summed up: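 Pigment malformation recorded as a binary call at 120 hpf in zebrafish (Tropical 5D) exposed singly from 6 hpf after pronase dechorionation. Static, sealed, 28C exposure, 0.64% DMSO; mortality excludes scoring; positive-direction fit against DMSO.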

Test [9] is described as follows: Tanguay_ZF_120hpf_SWIM_legacy: (Legacy) Oregon State University Tanguay Lab 120 Hour Post-fertilization zebrafish Assay for Swim Bladder Malformation (AID 2283654).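 Also: swim bladder malformation in each larva scored yes or no under brightfield.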 The essentials: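 Scoring is binary for swim bladder defects at 120 hpf, by brightfield inspection of zebrafish larvae. Embryos were exposed singly from 6 hpf after pronase dechorionation, at 28C with 0.64% DMSO; mortality excluded scoring.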

Test [10] is described as follows: Tanguay_ZF_120hpf_TRUN_legacy: (Legacy) Oregon State University Tanguay Lab 120 Hour Post-fertilization zebrafish Assay for Truncated Body (AID 2283655). Summed up:
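Single dechorionated zebrafish embryos received test chemical from 6 hpf in 0.64% DMSO, kept at 28C. At 120 hpf, brightfield inspection noted any truncated body.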

Test [11] is described as follows: Tanguay_ZF_120hpf_NC_legacy: (Legacy) Oregon State University Tanguay Lab 120 Hour Post-fertilization zebrafish Assay for Notochord and Tail Malformation (AID 2283656). Summed up:
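Binary scoring of notochord distortion by brightfield microscopy; embryos dying were not scored. Wild-type Tropical 5D embryos, chorion removed, exposed singly and statically from 6 to 120 hpf, 28C, sealed, 0.64% DMSO.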

Test [12] concerns Thyroperoxidase (TPO), gene 54314. The experiment in a line: CCTE_Simmons_AUR_rTPO: CCTE's Amplex UltraRed Assay for Thyroperoxidase (TPO) Inhibition, Simmons Lab (AID 2283662).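 As to AC50: potency for loss of signal meaning inhibition of peroxidase activity.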 The essentials: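 Cell-free peroxidase activity assay using rat thyroid gland microsomes with excess H2O2 (300 uM) and 25 uM Amplex UltraRed. Compounds tested from 5 nM to 87.5 uM; fluorescence measured after 30 min at 37C, analysed relative to DMSO baseline.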

Test [13] in a line: CCTE_Simmons_CellTiterGLO_HEK293T: Viability Assessment in CCTE's Assays for Thyroperoxidase (TPO) Inhibition, Simmons Lab (AID 2283665).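 As to AC50: cells exposed to compound for 24 h before readout; actives reduce ATP signal below DMSO vehicle meaning cytotoxicity.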 Summed up: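 Luciferase-coupled ATP content after 24 h exposure gives viability; 8-point series from 5 nM to 87.5 uM final in 0.5% DMSO. Human HEK293T cells, 1% FBS medium, three biological replicates, dichlone positive control.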
Background: In ATP-based viability assays light output follows the ATP content of the culture.

Test [14] can be described thus: Tanguay_ZF_120hpf_OTIC_legacy: (Legacy) Oregon State University Tanguay Lab 120 Hour Post-fertilization zebrafish Assay for Otic Vesicle Malformation (AID 2283639). Summed up:
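Binary scoring of otic vesicle defects at 120 hpf in zebrafish (Tropical 5D) held under static exposure at 28C, sealed and shaded, with final DMSO 0.64%. Embryos dying by 24 or 120 hpf excluded; fitted positively against DMSO.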

Test [15] is described as follows: Tanguay_ZF_120hpf_PE_legacy: (Legacy) Oregon State University Tanguay Lab 120 Hour Post-fertilization zebrafish Assay for Pericardial Edema (AID 2283640). Summed up:
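Zebrafish larvae are exposed from early development to 120 hpf at 28C, with 0.64% DMSO final. Each surviving larva receives a yes/no pericardial edema call by brightfield imaging, analysed relative to the DMSO baseline.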

The nature of test [16]: Tanguay_ZF_120hpf_CIRC_legacy: (Legacy) Oregon State University Tanguay Lab 120 Hour Post-fertilization zebrafish Assay for Circulatory Malformation (AID 2283651). The essentials: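 Binary circulatory malformation call at 120 hpf by brightfield imaging of zebrafish larvae; chorion removed at 4 hpf, static exposure from 6 hpf in sealed dark plates at 28C, final DMSO 0.64%; non-mortality endpoints skipped if embryo died.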

Test [17] is described as follows: Tanguay_ZF_120hpf_TR_legacy: (Legacy) Oregon State University Tanguay Lab 120 Hour Post-fertilization zebrafish Assay for Touch Response (AID 2283667). The essentials:
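Binary touch-response endpoint in larvae at 120 hpf after static waterborne exposure from embryo stage (28°C, 0.64% DMSO vehicle, 5 uM trimethyltin chloride as positive control); embryos dead at 24 or 120 hpf excluded; fitted as gain versus DMSO.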

Records with an inconclusive call do not appear. Activity calls are given as the source filed them. The calls were made as follows: active = hit-call score of the fitted dose curve at least 0.9, where 1 is the maximum; inconclusive = response in the unintended direction; inactive = score below 0.9.

By AC50 is commonly meant the concentration at which the activity in the assay is half-maximal.

On to `C=CCc1ccc2c(c1)OCO2`, for which the call in test [1], in test [2], in test [3], in [4], in [5] and in test [6] was inactive. In addition, the molecule was called inactive in test [7], in [8], in test [9], in test [10] and in test [11]. In addition, the AC50 in test [12] was 36.4 µM (active); in test [13], 66.7 µM (active).

With `CC(C)(C)C(O)(CCc1ccc(Cl)cc1)Cn1cncn1` (configuration not stated), the outcome in [1], in [2], in test [14], in [15], in test [4] and in test [5] was inactive. The outcome in [7], in [8], in test [9] and in test [11] was inactive.

`Cc1ccc(N)c(N)c1`: the molecule was classed as inactive in test [1], in test [2], in test [14], in test [15], in test [4] and in test [5]. Moreover, the molecule was classed as inactive in [6], in test [7], in [8], in test [9], in test [10] and in [11]. Besides, the call in test [13] was inactive. Also, the half-maximal activity concentration (AC50) in [12] is 1.68 µM (active).

With `ClC1=C(Cl)[C@]2(Cl)[C@H]3[C@H]([C@@H]4C=C[C@H]3C4)[C@@]1(Cl)C2(Cl)Cl`, the outcome in test [2], in [3], in test [14], in test [4], in test [5] and in [6] was inactive. The call in [7], in test [8], in [9], in test [10] and in [11] was inactive.

Regarding `CC(C)(C)OOC(=O)c1ccccc1`, the call in test [1], in [3], in [14], in test [4], in [5] and in [6] was inactive. The result in test [7], in test [8], in test [9] and in test [10] was inactive.

Regarding `CCCCCCCCOC(=O)c1ccc(C(=O)OCCCCCCCC)c(C(=O)OCCCCCCCC)c1`, the outcome in test [2], in test [14], in [4], in [5], in test [6] and in test [7] was inactive. Moreover, the molecule was called inactive in [8], in [16], in test [9], in [10] and in test [11].

Turning to `c1ccc(NNc2ccccc2)cc1`, the result in test [1], in [2], in test [14], in [15], in test [4] and in [5] was inactive. The call in test [7], in [8], in test [16], in test [10], in [11] and in test [12] was inactive. Moreover, the AC50 in [13] is 19.1 µM (active).

Consider `Brc1ccc(Oc2ccccc2)cc1`, for which the molecule was called inactive in test [1], in test [3], in test [14], in test [4], in test [5] and in test [6]. For the same molecule, the molecule was called inactive in test [7], in [8], in test [16], in test [9], in test [10] and in [11]. The molecule was classed as inactive in test [17].

On to `O=Cc1ccco1`, for which the molecule was classed as inactive in test [1], in test [2], in test [3], in [15], in [4] and in test [5]. The result in [6], in [7], in test [8], in [10] and in [11] was inactive.

For the molecule `C[N+](C)(C)CC1CO1` (configuration not stated), the molecule was called inactive in test [3], in test [14], in [15], in test [4], in test [5] and in test [7]. The molecule was classed as inactive in test [8], in [9], in test [10] and in test [11].

Take `ClCCOCCCl`: the molecule was called inactive in test [2], in test [3], in [4], in [5], in test [6] and in test [7]. Moreover, the result in test [8], in test [9], in test [10], in test [11] and in [17] was inactive.
